# Data as given in PubChem BioAssay.
# Activity calls are given as the source filed them.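 How the source made its calls, unless noted: active means inhibition above 20% together with a positive visual image hit; inconclusive means visual image hit but inhibition not above 20%; inactive means no visual image hit.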
# Legend:
# [1] = inhibitors of TNFa-induced NFkB p65 translocation, primary screen, imaging, HUVEC, MLSMR starter and 10KST1 sets (AID 438); settings: HUVEC TNFa-induced p65 nuclear translocation; cell count: measured here: nuclei count (cytotoxicity indicator), at 2.08 µM; inhibition: at 2 µM, stronger effect = higher value, 0% TNFa-plus-vehicle, 100% no-TNFa wells;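 further: compound added about 3h40 before a 20 min TNFalpha stimulation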;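 on inhibition: signal is the nuclear over cytoplasmic p65 intensity ratio per well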
# [2] = inhibitors of mutant huntingtin aggregation, primary screen, imaging, exon1htt(103Q)mCFP cells, high-content imaging (AID 483;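 active means visual image review flags a hit and inhibition of aggregation exceeds 20%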;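 further: compound exposure lasted 3 days before fixation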;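 on nuclei count: percent of the per-plate median nuclei count of sample wells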); settings: exon1htt(103Q)mCFP cell line, aggregate imaging, at 2 µM; inhibition of aggregation: stronger effect = higher value; nuclei count: measured here: cell count, toxicity
# [3] = inhibitors of E-selectin induction by TNFa, primary screen, imaging, HUVEC, immunofluorescence, MLSMR starter and 10KST1 sets (AID 487;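 active means visually confirmed hit in the image check and inhibition above 20%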;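 on inhibition: signal is fraction of cell area covered by stained E-selectin grains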;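 on nuclei count: 100% = median nuclei count of all wells on the same plate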); settings: HUVEC TNFalpha-induced E-selectin immunofluorescence imaging, at 2 µM; inhibition: stronger effect = higher value; nuclei count: measured here: cell number, toxicity
# [4] = target: Voltage-gated potassium channel subunit beta-2 (Rattus norvegicus) (UniProt P62483); assay: KvBeta enzyme negative modulators, primary screen, biochemical, NADPH fluorescence (AID 622;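 active means fluorescence slope higher than the sample average by over 3 SD, cut at about -0.22 in these data, passing the limit was not always enough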;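 further: slope of raw intensity against log time taken from 70 to 1610 s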); settings: recombinant KvBeta, 4-cyanobenzaldehyde reduction, at 10 µM, stronger effect = higher value
# [5] = target: Voltage-gated potassium channel subunit beta-2 (Rattus norvegicus) (UniProt P62483); assay: KvBeta positive modulators, primary screen, biochemical, NADPH fluorescence (AID 623;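 active means NADPH fluorescence slope more negative than the mean of all samples by about 3 SD, 99.7% confidence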;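 further: fluorescence intensity change per second fitted from 20 to 320 s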); settings: Recombinant KvBeta, NADPH fluorescence decrease slope, 10 min; at 10 µM; stronger effect = lower value
# [6] = target: Alpha-2C adrenergic receptor (Homo sapiens) (UniProt P18825); assay: modulators of alpha2C/GIRK thallium flux, primary screen, cell-based, HEK293 alpha2C/GIRK1/2 (AID 624;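 active means fluorescence slope after compound addition differing from the mean of all screened samples at 99.7% confidence, in either direction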;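 further: slope of fluorescence ratio to pre-addition baseline per second over 15 to 24 s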); settings: thallium flux BTC fluorescence, at 10 µM, actives lie on both sides
# [7] = inhibitors of Sendai virus-induced IRF3 signaling, primary screen, TLR/RLR signaling modifier project, cell-based, Sendai virus stimulus, luciferase, 10K MLSCN set (AID 602276;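 active means inhibition at or above 50% at 10 µM; inactive means inhibition below 50%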;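 further: firefly luciferase from ISG56 promoter only with Renilla not read in this screen; 0% = Sendai virus plus DMSO and 100% = medium plus DMSO without virus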); settings: HEK293 RL24 IRF3 luciferase reporter, at 10 µM, stronger effect = higher value
# [8] = inhibitors of poly I:C-induced TLR3 signaling, primary screen, cell-based, poly I:C stimulus, luciferase, 10K MLSCN set (AID 602277;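 active means inhibition of the reporter signal at or above 50%; inactive means inhibition below 50%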); settings: HEK293-TLR3 RL24 IRF3 luciferase reporter, at 10 µM, stronger effect = higher value
# Sequence of Alpha-2C adrenergic receptor (Homo sapiens) (P18825 whole entry, looked up): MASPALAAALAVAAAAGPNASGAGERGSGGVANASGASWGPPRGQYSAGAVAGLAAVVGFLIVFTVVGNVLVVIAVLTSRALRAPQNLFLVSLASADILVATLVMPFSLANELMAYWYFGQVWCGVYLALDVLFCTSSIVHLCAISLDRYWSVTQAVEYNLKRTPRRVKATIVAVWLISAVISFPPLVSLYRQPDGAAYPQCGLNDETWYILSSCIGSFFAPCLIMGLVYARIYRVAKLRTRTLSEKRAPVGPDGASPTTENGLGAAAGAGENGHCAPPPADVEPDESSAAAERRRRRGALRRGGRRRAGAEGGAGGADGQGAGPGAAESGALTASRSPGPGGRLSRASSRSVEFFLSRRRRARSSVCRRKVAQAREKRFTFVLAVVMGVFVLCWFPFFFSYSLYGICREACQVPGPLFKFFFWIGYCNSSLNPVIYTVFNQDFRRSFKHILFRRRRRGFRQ
# Sequence of Voltage-gated potassium channel subunit beta-2 (Rattus norvegicus) (P62483 whole entry, looked up): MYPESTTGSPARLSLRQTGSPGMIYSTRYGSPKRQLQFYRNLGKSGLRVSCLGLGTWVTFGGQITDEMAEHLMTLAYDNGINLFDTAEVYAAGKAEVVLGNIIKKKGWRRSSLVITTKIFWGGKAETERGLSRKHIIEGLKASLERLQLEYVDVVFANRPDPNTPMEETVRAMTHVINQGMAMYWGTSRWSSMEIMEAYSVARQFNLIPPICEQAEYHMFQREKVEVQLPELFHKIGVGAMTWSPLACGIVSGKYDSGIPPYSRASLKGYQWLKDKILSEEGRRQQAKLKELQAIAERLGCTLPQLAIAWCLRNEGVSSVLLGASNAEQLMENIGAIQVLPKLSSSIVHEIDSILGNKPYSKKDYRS
Compound,cell count [1],inhibition [1],inhibition of aggregation [2],nuclei count [2] [%],inhibition [3],nuclei count [3] [%],fluorescence slope [4],NADPH fluorescence slope [5],slope [6],inhibition [7],inhibition [8]
CCOC(=O)c1ccc(NC(=O)CSC2=NC(=O)C(CC)C(=O)N2)cc1 (stereo not drawn),534,-20.1% (inactive),-43.6% (inactive),83.8,-104% (inactive),102,-0.569 (inactive),2.6e-05 (inactive),0.00682 (inactive),-3.93% (inactive),-17% (inactive)
Cc1cc(=O)[nH]c(SCc2nc3ncccn3c2Br)n1,636,-2.4% (inactive),-10.4% (inactive),76.5,-32.2% (inactive),107,-0.27 (inactive),-6.4e-06 (inactive),0.00645 (inactive),8.84% (inactive),23.4% (inactive)
CC(NC(=O)COc1ccccc1)C(=O)NC1=NCCS1 (stereo not drawn),356,2% (inactive),8.1% (inactive),104,-85.5% (inactive),128,-0.35 (inactive),-2.2e-05 (inactive),0.00548 (inactive),14.4% (inactive),20.3% (inactive)
CN(CCNS(=O)(=O)c1ccc2c(c1)oc(=O)n2C)Cc1ccccc1,739,-6.7% (inactive),-7.2% (inactive),95.2,-65.3% (inactive),119,-0.604 (inactive),-4.2e-05 (inactive),0.0075 (inactive),9.41% (inactive),39.8% (inactive)
NC(=O)c1cccc2c1C(=O)N(C1CCCCC1)C2,836,-0.6% (inactive),-14.1% (inactive),91.2,-26.1% (inactive),117,-0.569 (inactive),-1.8e-05 (inactive),0.00605 (inactive),5.66% (inactive),24.7% (inactive)
CC(C)c1ccc(NC(=O)CCNS(=O)(=O)c2cccc3nonc23)cc1,669,-6.5% (inactive),24.6% (inactive),98,-55.8% (inactive),106,-0.544 (inactive),2.2e-05 (inactive),0.00564 (inactive),16.4% (inactive),24.2% (inactive)
O=C(COc1ccccc1F)NC1CC1,235,-13% (inactive),14.4% (inactive),92.8,19.9% (inactive),100,-0.395 (inactive),-4.8e-05 (inactive),0.0037 (inactive),-0.955% (inactive),11% (inactive)
Cn1c(C(=O)N2CCN(C(=O)c3ccco3)CC2)cc2c(=O)n3ccccc3nc21,323,-3.3% (inactive),-13.8% (inactive),111,-116% (inactive),118,-0.00798 (active),7.5e-06 (inactive),0.00582 (inactive),10.9% (inactive),18% (inactive)
CCOC(=O)c1cccc(NC(=O)CSc2nnc(-c3cccnc3)n2CC)c1,517,-6.7% (inactive),1.2% (inactive),82.2,-12.8% (inactive),112,-0.506 (inactive),-2.6e-05 (inactive),0.00514 (inactive),12.5% (inactive),11.6% (inactive)
Nc1nnn(Cc2ccccc2)n1,885,8.7% (inactive),5.4% (inactive),114,-20.6% (inactive),114,-0.566 (inactive),-2.4e-05 (inactive),0.00494 (inactive),0.136% (inactive),99.3% (active)
CCOC(=O)C1CCCn2c1nc1sc3c(c1c2=O)CCCC3 (stereo not drawn),457,3.7% (inactive),-6% (inactive),110,-114% (inactive),115,-0.435 (inactive),9.6e-06 (inactive),0.00445 (inactive),-24.3% (inactive),-20.3% (inactive)
COCCNC(=O)C(c1cccc(OC)c1)N(Cc1cccs1)C(=O)Cn1nnc2ccccc21 (stereo not drawn),722,-15.1% (inactive),8% (inactive),109,-34.3% (inactive),109,-0.622 (inactive),-5.4e-05 (inactive),0.00445 (inactive),12.4% (inactive),20.1% (inactive)
O=C(NCc1cccs1)c1cc2c(s1)-c1ccccc1OC2,674,1.6% (inactive),-25.1% (inactive),98.2,-49.2% (inactive),108,-0.122 (inactive),-3.3e-06 (inactive),0.00728 (inactive),-42% (inactive),-187% (inactive)
COc1ccccc1NC(=O)CSC1CC(=O)N(c2ccc3c(c2)OCO3)C1=O (stereo not drawn),685,-3.4% (inactive),-2.5% (inactive),95.7,-109% (inactive),122,-0.622 (inactive),2.7e-05 (inactive),0.00433 (inactive),17.9% (inactive),21.8% (inactive)
CCOC(=O)c1sc(Nc2nc3c(OC)cccc3s2)nc1C,435,2.2% (inactive),-20.1% (inactive),106,-20.5% (inactive),101,-0.351 (inactive),2.5e-05 (inactive),0.00775 (inactive),-1.57% (inactive),-60.9% (inactive)
CCN1CCN(C(=O)C2CCN(C(=O)c3cc4sccc4n3CC)CC2)CC1,642,-12.2% (inactive),4.1% (inactive),85.3,-25.4% (inactive),115,-0.556 (inactive),-4.1e-05 (inactive),0.00649 (inactive),12.4% (inactive),45.3% (inactive)
COc1cccc(N2CCN(Cc3cccnc3)CC2)c1,621,-1% (inactive),-21.4% (inactive),96.6,15.6% (inactive),87.2,-0.364 (inactive),-6e-05 (inactive),0.00629 (inactive),6.56% (inactive),11.4% (inactive)
Cc1nnc(SCc2ccccc2)n1N,465,2.9% (inactive),-11.7% (inactive),101,-16.8% (inactive),119,-0.494 (inactive),-4.1e-05 (inactive),0.00525 (inactive),16.3% (inactive),16.6% (inactive)
CCCCOc1ccc(C2C3CN(C(=O)OCC)CC=C3C(C#N)=C(N)C2(C#N)C#N)cc1OC (stereo not drawn),645,-26.7% (inactive),-9.8% (inactive),106,-44.7% (inactive),115,-0.476 (inactive),-2.9e-05 (inactive),0.0065 (inactive),14.6% (inactive),19.7% (inactive)
CCc1ccccc1N1CC23C=CC(O2)C(C(=O)O)C3C1=O (stereo not drawn),591,-3.4% (inactive),-8.2% (inactive),103,-23.4% (inactive),105,-0.515 (inactive),-2.2e-05 (inactive),0.00685 (inactive),12.3% (inactive),36.8% (inactive)
Oc1ccc(N2CCN(C(c3ccncc3)c3nnnn3C3CCCC3)CC2)cc1 (stereo not drawn),661,-18.3% (inactive),-5.2% (inactive),101,-67.5% (inactive),115,-0.502 (inactive),-4.4e-05 (inactive),0.00598 (inactive),17% (inactive),26.3% (inactive)
C=CCN=C1SCC(=O)N1S(=O)(=O)c1ccc(C)cc1,342,-0.2% (inactive),3.3% (inactive),91.1,-135% (inactive),124,-0.364 (inactive),-6.1e-05 (inactive),0.00404 (inactive),5.91% (inactive),11.1% (inactive)
O=C(CN1CCN(c2nc(-c3ccc(F)cc3)cs2)CC1)NCc1ccc2c(c1)OCO2,491,9.9% (inactive),5.2% (inactive),108,-34.5% (inactive),107,-0.582 (inactive),-2.2e-05 (inactive),0.00522 (inactive),16.7% (inactive),17.8% (inactive)
COc1cc2c(c(OC)c1)C(c1ccncc1)CC(=O)N2 (stereo not drawn),624,-11.6% (inactive),-25.7% (inactive),111,-42.5% (inactive),116,-0.565 (inactive),-2.7e-06 (inactive),0.0063 (inactive),-9.07% (inactive),3.48% (inactive)
COCCn1nnnc1CN1CCC(Cc2ccccc2)CC1,513,-16.4% (inactive),-12.1% (inactive),113,-71.7% (inactive),96.1,-0.484 (inactive),-6.1e-05 (inactive),0.00482 (inactive),12.6% (inactive),13.6% (inactive)
CC(C)NC(=O)CSc1nc2ccccc2n1-c1ccccc1,379,2.5% (inactive),-2.9% (inactive),84.5,-80.1% (inactive),125,-0.59 (inactive),9.8e-06 (inactive),0.00781 (inactive),-22.3% (inactive),-5.89% (inactive)
COc1ccc2c(c1OC)C(=O)N(c1ccc3c(c1)CCC3)C2=O,683,-13.1% (inactive),-0.9% (inactive),103,-10.6% (inactive),107,-0.499 (inactive),3.4e-05 (inactive),0.00573 (inactive),8.67% (inactive),-9.24% (inactive)
COc1ccc(C)cc1NC(=O)CN(Cc1nnc(-c2ccc(Cl)cc2)o1)C1CCCC1,392,2.4% (inactive),-4.1% (inactive),85.9,-43.8% (inactive),110,-0.478 (inactive),2.2e-05 (inactive),0.00634 (inactive),-26.9% (inactive),-33.6% (inactive)
